WRN helicase inh-1 – inhibitors of human WRN helicase; Q14191; WRN helicase unwinding, fluorescent forked duplex, kinetic; Potency, µM (top dose mostly 114 µM), for the others: at the top dose activity change, negative = inhibition, hits mostly inhibitors; 360,000 compounds, 0.46% hits; AID 651768; note: potency is the fitted concentration of half-maximal effect; % is set by controls: 0 for no effect and ±100 for the full control effect; nearly all actives have a fitted effect of over 55% in size
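WRN at 20 nM final preincubated with compound 15 min at room temperature; reaction started with 100 nM fluorophore/quencher forked duplex oligonucleotide and 2 mM ATP final. Unwinding followed kinetically by red fluorescence (ex 525, em 598 nm).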
Pol eta inh – inhibitors of human DNA polymerase eta. Potency, µM (series often up to 114 µM), inactives show at the top dose activity change, negative = inhibition, most hits filed as inhibitors. recombinant Pol eta, fluorescent DNA replication assay. 390,000 compounds, 1.2% hits; note: potency is the fitted concentration of half-maximal effect; % is set by controls: 0 for no effect and ±100 for the full control effect
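Fluorescent replication assay: 50 nM final substrate added after a 15 min room-temperature compound preincubation with 10 nM enzyme. Signal taken at 0 min and again at 10 min.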
POLB inh – inhibitors of human DNA polymerase beta. Potency, µM (series often up to 114 µM), inactives show top-dose activity change, negative = inhibition, usual class: inhibitors. 340,000 compounds, 1.3% hits. Pol beta primer extension/strand displacement, fluorescence kinetic. P06746; note: potency is the fitted concentration of half-maximal effect; % is set by controls: 0 for no effect and ±100 for the full control effect
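Human Pol beta at 10 nM; strand-displacement substrate 50 nM final. Compound exposure 15 min at room temperature before start, reaction 10 min at room temperature.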
PI5P4K alpha inh – inhibitors of human PI5P4K alpha; 330,000 compounds, 1.2% hits; PI5P4Kalpha enzyme, ADP-Glo luminescence, 60 min; hits give low values; max response, %; AID 652105; P48426; active = max response of -50% or lower; inconclusive = between -30% and -50%; inactive = -30% or higher; note: value at the top dose of about 77 µM; % is set by controls: 0 for no effect and ±100 for the full control effect
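Reactions run in 0.038 M HEPES pH 7.4, 0.28 mM EGTA, 0.1% CHAPS and 5% DMSO, with PI5P4Kalpha, substrate, compound and 5 microM ATP final, one hour at room temperature. Readout is ADP-Glo luminescence.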
Pol kappa inh – inhibitors of human DNA polymerase kappa | 400,000 compounds, 0.53% hits | Potency, µM (series often up to 107 µM), without a hit: at the highest dose activity, negative = inhibition, usual class: inhibitors | AID 588579 | purified Pol kappa, fluorescent DNA synthesis assay, 10 min | Q9UBT6; note: potency is the fitted concentration of half-maximal effect; % is set by controls: 0 for no effect and ±100 for the full control effect
Target sequence (Q9UBT6 whole entry, looked up): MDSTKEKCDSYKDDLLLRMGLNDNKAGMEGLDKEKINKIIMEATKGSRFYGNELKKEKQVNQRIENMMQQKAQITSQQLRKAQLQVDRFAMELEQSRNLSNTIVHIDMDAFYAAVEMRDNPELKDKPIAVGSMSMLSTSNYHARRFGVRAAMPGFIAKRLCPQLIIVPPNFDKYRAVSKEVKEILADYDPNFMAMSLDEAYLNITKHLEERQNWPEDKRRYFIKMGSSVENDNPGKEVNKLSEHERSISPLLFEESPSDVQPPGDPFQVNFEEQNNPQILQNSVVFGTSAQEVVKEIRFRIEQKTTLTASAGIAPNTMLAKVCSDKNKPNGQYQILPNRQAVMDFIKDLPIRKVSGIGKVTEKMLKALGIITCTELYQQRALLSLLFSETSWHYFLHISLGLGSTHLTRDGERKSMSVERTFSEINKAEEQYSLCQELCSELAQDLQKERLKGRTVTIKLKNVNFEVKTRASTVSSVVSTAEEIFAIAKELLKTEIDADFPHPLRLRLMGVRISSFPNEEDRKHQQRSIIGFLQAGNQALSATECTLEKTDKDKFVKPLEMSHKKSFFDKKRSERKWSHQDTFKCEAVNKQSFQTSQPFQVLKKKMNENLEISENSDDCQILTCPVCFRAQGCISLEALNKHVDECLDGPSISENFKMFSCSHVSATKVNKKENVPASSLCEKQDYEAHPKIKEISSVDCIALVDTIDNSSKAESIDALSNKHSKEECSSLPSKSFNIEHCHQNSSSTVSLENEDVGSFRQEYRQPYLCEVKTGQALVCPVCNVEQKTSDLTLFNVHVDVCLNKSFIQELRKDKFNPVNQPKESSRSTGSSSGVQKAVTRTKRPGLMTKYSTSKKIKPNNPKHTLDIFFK
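Pol kappa 10 nM + cpd, 15 min RT; start w/ substrate 50 nM final; fluorescence kinetic read, 0 and 10 min. Neg ctrl: buffer, no enzyme.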
POLI inh – blocks human DNA polymerase iota activity; Pol iota fluorescent replication assay, 10 min; Potency, µM (doses to about 115 µM), for the others: at the highest dose activity, negative = inhibition, usual class: inhibitors; 390,000 compounds, 1% hits; note: potency is the fitted concentration of half-maximal effect
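Pol iota at 10 nM preincubated 15 min with compounds at room temperature; reaction started with fluorescent substrate, 50 nM final. Fluorescence read kinetically at 0 and 10 min; buffer-only wells as negative control.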
WRN helicase inh-2 – confirmation of human WRN helicase inhibitors; shares compounds with WRN helicase inh-1; WRN helicase DNA unwinding, fluorescence kinetic; Potency, µM (series often up to 57.1 µM), without a hit: top-dose activity, negative = inhibition, actives largely listed as inhibitors; 610 compounds, 63% hits; AID 720497; note: potency is the fitted concentration of half-maximal effect; nearly all actives have a fitted effect of over 65% in size
TO DNA binding – counter-screen for WRN helicase inhibitors: DNA binding; shares compounds with WRN helicase inh-1; thiazole orange DNA binding displacement, fluorescence; 610 compounds, 10% hits; Potency, µM (titrated, usually from 57.1 µM), inactives show top-dose activity change, negative = inhibition, hits mostly inhibitors;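 note: drop in dye fluorescence marks compound binding to DNA; potency is the fitted concentration of half-maximal effect; % is set by controls: 0 for no effect and ±100 for the full control effect; nearly all actives have a fitted effect of over 60% in size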
BLM counter – BLM helicase inhibition, WRN selectivity check | AID 720503 | Potency, µM (highest dose often 57.1 µM), for the others: at the top dose activity change, negative = inhibition, usual class: inhibitors | shares compounds with WRN helicase inh-1 | 610 compounds, 60% hits | Recombinant BLM helicase DNA unwinding, red fluorescence; note: potency is the fitted concentration of half-maximal effect; nearly all actives have a fitted effect of over 60% in size
Active calls of the source: *; i = inactive; ? = inconclusive; . = no result given; [ ] = another dose, or the depositor's remark. This is a sample that favours compounds with a hit; in the whole collection about 2.8% have one here. Unless noted, calls come from the whole dose curve; as a rule, active = well fitted curve in the direction sought with a large enough effect; inconclusive = small, poorly fitted or top-dose-only effect, or another doubt; inactive = no such curve, though single readings can be large; an effect the other way counts as inactive or inconclusive.

SMILES	WRN helicase inh-1	Pol eta inh	POLB inh	PI5P4K alpha inh	Pol kappa inh	POLI inh	WRN helicase inh-2	TO DNA binding	BLM counter
O=C(COc1ccccc1Cl)N(Cc1cccc(F)c1)C1CCS(=O)(=O)C1 (stereo not drawn)	.	-11.3%	-3.1%	.	-2.6%	-4.0%	.	.	.
Cc1ccc2cccc(NC(=O)C(C)Oc3ccc(Cl)cc3Cl)c2n1 (stereo not drawn)	.	-14.6%	?	.	-0.5%	-7.7%	.	.	.
Cc1cc(C)c2c(c1)c(C)cc1nnc(SCc3ccccc3C#N)n12	.	-15.0%	-14.6%	.	-4.7%	13.5%	.	.	.
COc1ccc(Br)cc1CNC(=O)C1CCCCN1S(=O)(=O)c1ccc(F)cc1 (stereo not drawn)	.	-3.6%	-2.7%	.	-7.5%	-1.2%	.	.	.
O=C1OCC2=C1C(c1cccc(Cl)c1)CC(=O)N2c1ccc(C(F)(F)F)cc1 (stereo not drawn)	.	0.8%	13.4%	.	-9.3%	24.2%	.	.	.
O=C(Nc1ccc(NC(=O)c2cccs2)cc1)c1ccc(Br)o1	?	?	?	1.6	-34.3%	?	?	-9.2%	9.61µM*
CCc1nc2ccc(C(=O)NCCc3ccccn3)cn2c1N(CC)Cc1cccc(Br)c1	-7.3%	.	.	-7.0	.	.	.	.	.
O=C1CCC/C=C/C[C@H](CC(=O)N(CCO)Cc2ccccc2)C(=O)N[C@@H](Cc2ccccc2)CO1	-2.9%	0.6%	.	2.1	2.7%	?	.	.	.
Cc1ccc2nc(CCl)[n+]([O-])c(-c3ccccc3)c2c1	79.4µM*	-9.7%	19.0%	?	-6.5%	-16.4%	-1.2%	-1.8%	-10.7%
Cc1nnc2c3ccccc3nc(N3CCN(c4cccc(Cl)c4)CC3)n12	.	-12.5%	20.1%	.	-5.4%	18.3%	.	.	.
COc1cc(OC)cc(C(=O)OCC(=O)c2cc(C)n(CC3CCCO3)c2C)c1 (stereo not drawn)	-3.9%	-12.6%	.	-3.1	-8.3%	12.3%	.	.	.
O=C(O)CNS(=O)(=O)Cc1ccccc1	3.6%	-16.1%	15.5%	-2.5	0.0%	14.3%	.	.	.
C=CCn1c(SCC(=O)c2ccc(O)c(O)c2)nnc1-c1ccccc1OC	?	25.1µM*	?	-7.6	?	50.1µM*	15.2µM*	-6.5%	12.1µM*
COc1cc(NC(=O)C2CC(c3c(F)cccc3Cl)=NO2)c(OC)cc1Cl (stereo not drawn)	-3.6%	-22.7%	24.6%	15.7	-1.2%	76.0%	.	.	.
C[n+]1ccnc2cc(Cl)ccc21	.	.	.	.	-63.7%	?	.	.	.
COc1ccc(NC(=O)/C(Cl)=C(/Cl)S(=O)Cc2ccccc2)cn1 (stereo not drawn)	31.6µM*	-15.9%	19.5%	-5.2	-12.3%	31.6µM*	?	-2.9%	-18.8%
O=C(Cn1c(NCCCO)nc2ccccc21)c1ccc(Cl)cc1Cl	-3.4%	-5.0%	1.1%	5.9	-6.6%	25.3%	.	.	.
CC(C)CCNC(=O)c1ccc(Cn2c(=O)c3cccn3c3cccnc32)cc1	.	-3.0%	60.9%	.	-17.4%	-15.9%	.	.	.
CCCN(CCC)CCCNC(=O)c1cc2c(-c3ccc(OC)c(OC)c3)nn(C)c2s1	-6.4%[11.6 µM]	?	39.8µM*	-1.2	?	?	19.2µM*	-30.0%	?
CC1CC1C(=O)OCC(=O)NCc1ccc(Cl)cc1Cl (stereo not drawn)	6.2%	-7.5%	-4.5%	-5.1	-5.8%	12.8%	.	.	.
C1CCC[C@H]2CCCN3CC[C@H](CCCCCC[C@@H]4CCCN5CC[C@H](CC1)OC45)OC23	.	.	.	.	4.5%[19.4 µM]	.	.	.	.
CCc1nn(CC(=O)NCc2ccco2)c(=O)c2cc3cc(F)ccc3n12	.	-12.9%	7.0%	.	1.8%	?	.	.	.
O=C1CCC[C@@H]2C[C@@]3(C[C@@H]4CCN1[C@H]24)Nc1ccccc1NC3=NC1CCCCC1	.	.	.	.	-4.6%	7.7%	.	.	.
CC(=O)c1ccccc1NS(=O)(=O)c1cccc2nonc12	2.7%	9.8%	-19.5%	2.2	1.8%	-9.2%	.	.	.
CN1CCc2nc(SCC(=O)Nc3ccc(OC(F)(F)F)cc3)c(C#N)c(-c3cccs3)c2C1	?	-7.2%	-7.8%	-19.8	-18.1%	16.2%	19.2µM*	3.41µM*	24.1µM*
SMILES	WRN helicase inh-1	Pol eta inh	POLB inh	PI5P4K alpha inh	Pol kappa inh	POLI inh	WRN helicase inh-2	TO DNA binding	BLM counter
C[N+]1(CC(=O)c2ccc(I)cc2)CCCc2ccccc21 (stereo not drawn)	.	.	.	.	-6.9%	1.9%	.	.	.
COC(=O)c1sc(NC(=O)c2ccc(Cn3cc(Cl)cn3)o2)c(C#N)c1C	?	?	?	?	?	?	-18.8%	-25.4%	?
Cc1cc(C)nc(NS(=O)(=O)c2ccc(NC(=O)c3nn(-c4ccccc4)ccc3=O)cc2)n1	-8.0%	-14.2%	1.8%	-2.8	-1.4%	19.1%	.	.	.
Cc1ccc(C)c(S(=O)(=O)N/N=C/c2ccc(N3CCOCC3)cc2)c1	-11.4%	-4.4%	1.1%	2.3	-3.0%	15.8%	.	.	.
CN(C)c1ncc2ncc(=O)n(C)c2n1	.	.	.	.	-6.5%[60.1 µM]	.	.	.	.
COc1ccc(-n2nc3cc(C)c(N)c(Br)c3n2)cc1	44.7µM*	-21.1%	17.6%	-17.2	-13.2%	25.1µM*	-5.2%	-19.8%	-9.4%
COc1ccc(-c2nnc(Nc3nc4c(OC)cccc4s3)o2)cc1	44.7µM*	79.4µM*	31.6µM*	.	35.5µM*	?	9.61µM*	-13.8%	7.64µM*
CCn1c(CSc2n[nH]c(N)n2)nc2cc(C(=O)O)ccc21	89.1µM*	?	?	-10.9	-17.2%	50.1µM*	24.1µM*	2.2%	24.1µM*
CC(=O)NC1C(=O)N(CCN2CCOCC2)c2ccc(Cl)cc21 (stereo not drawn)	22.4µM*	?	35.0%	0.8	-16.0%	?	-9.9%	-12.0%	-30.0%
CSc1cc2c(s1)c1cnn(Cc3cccc(N)c3)c(=O)c1n2C	.	.	.	.	.	.	-12.2%	-7.7%	?

High-throughput results deposited in PubChem BioAssay by National Center for Advancing Translational Sciences (NCATS).
